Assay results: PubChem BioAssay (NCI)
Compounds without any hit were thinned out: in the full panel of roughly 79,000, 15% have a hit. Active and inactive are the calls of the source. Cut-off read from the data, not from the text of the source: active = growth inhibition above about 70%; inactive = the rest.

Tests used:
[1] = NCI Yeast Anticancer Drug Screen. Data for the rad52 strain (AID 147);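 note: 0% = growth of vehicle-treated control cultures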; settings: S. cerevisiae rad52 mutant growth inhibition, active compounds read high
In short: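 Compounds are applied to a genetically defined yeast strain lacking normal DNA damage repair, and inhibition of growth is expressed relative to cultures given vehicle only.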

[2] = NCI Yeast Anticancer Drug Screen. Data for the wt1 strain (AID 149);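 note: 0% = growth of vehicle-treated wt1 cultures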; settings: S. cerevisiae wt1 strain (SPY 50644) growth inhibition, active compounds read high
In short: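 Vehicle-normalised growth inhibition; strain wt1; compound exposure.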

[3] = NCI Yeast Anticancer Drug Screen. Data for the mgt1 strain (AID 153); settings: S. cerevisiae mgt1 mutant growth inhibition, active compounds read high
In short: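 Strain: mgt1 yeast, one of a set carrying defined DNA damage repair or cell cycle control alterations. Compound-treated growth compared with vehicle.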

[4] = NCI Yeast Anticancer Drug Screen. Data for the rad50 strain (AID 155);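 note: 0% = growth of vehicle-only cultures of the same strain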; settings: S. cerevisiae rad50 strain growth inhibition, active compounds read high
In short: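 A DNA repair-deficient yeast mutant serves as the test organism; compound-induced growth inhibition is calculated against vehicle-treated cells.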

[5] = NCI Yeast Anticancer Drug Screen. Data for the mec2-1 strain (AID 157); settings: S. cerevisiae mec2-1 strain, active compounds read high
In short: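 Strain: mec2-1 (DNA repair/cell cycle alteration). Compound exposure, then growth measured; inhibition expressed relative to vehicle.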

[6] = NCI Yeast Anticancer Drug Screen. Data for the rad14 strain (AID 159);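 note: 0% = growth of vehicle-treated control cultures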; settings: S. cerevisiae rad14 strain growth inhibition, active compounds read high
In short: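 Vehicle-treated cultures served as the baseline for growth inhibition of a DNA repair-mutant yeast strain exposed to each compound.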

[7] = NCI Yeast Anticancer Drug Screen. Data for the sgs1 mgt1 strain (AID 161);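 note: 0% = growth of cultures given vehicle only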; settings: S. cerevisiae sgs1 mgt1 strain, active compounds read high
In short: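 Read-out: growth inhibition vs vehicle controls. Cells: mutant yeast strain deficient in DNA damage repair.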

[8] = NCI Yeast Anticancer Drug Screen. Data for the CLN2oe strain (AID 163);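 note: 0% = growth of vehicle-only control cultures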; settings: S. cerevisiae CLN2oe strain, active compounds read high
In short: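 Growth of a genetically modified yeast strain is measured after compound exposure and compared with cultures given vehicle alone.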

[9] = NCI Yeast Anticancer Drug Screen. Data for the cln2 rad14 strain (AID 165);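 note: 0% = growth equal to vehicle treated cultures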; settings: S. cerevisiae cln2 rad14 strain, active compounds read high
In short: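 Compounds are applied to the cln2 rad14 yeast strain, and growth is then compared with that of vehicle-treated cultures to give inhibition.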

[10] = NCI Yeast Anticancer Drug Screen. Data for the bub3 strain (AID 167); settings: S. cerevisiae bub3 mutant strain, active compounds read high
In short: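 Inhibition values come from growth of compound-treated mutant yeast normalised to vehicle-treated controls.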

[11] = NCI Yeast Anticancer Drug Screen. Data for the wt2 strain (AID 169);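 note: 0% = growth of vehicle-treated yeast cultures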; settings: S. cerevisiae wt2 strain growth inhibition, active compounds read high
In short: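 This strain belongs to a panel of yeast strains with defined genetic alterations in DNA damage repair or cell cycle control. Compounds are applied, and growth inhibition is measured against vehicle-treated cultures.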

[12] = NCI Yeast Anticancer Drug Screen. Data for the mlh1 strain (AID 171);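 note: 0% = growth of vehicle-treated control cultures of the same strain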; settings: S. cerevisiae mlh1 strain growth inhibition, active compounds read high
In short: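 Growth of the mutant yeast strain after compound exposure, expressed as inhibition relative to vehicle-only controls.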

[13] = NCI Yeast Anticancer Drug Screen. Data for the sgs1 strain (AID 173);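 note: 0% = growth of vehicle-only control cultures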; settings: S. cerevisiae sgs1 mutant, active compounds read high
In short: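 Growth of a yeast strain bearing a defined genetic alteration is measured after compound treatment. Inhibition is expressed relative to vehicle-only controls.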

[14] = NCI Yeast Anticancer Drug Screen. Data for the mlh1 rad18 strain (AID 175); settings: S. cerevisiae mlh1 rad18 strain growth inhibition, active compounds read high
In short: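 Read-out is yeast growth inhibition, calculated against vehicle-only controls. The compound was applied to a strain engineered with DNA damage repair alterations.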

[15] = NCI Yeast Anticancer Drug Screen. Data for the rad18 strain (AID 177); settings: S. cerevisiae rad18 mutant growth inhibition, active compounds read high
In short: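 Growth of the mutant yeast strain after compound exposure, normalised to vehicle-only cultures.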

[16] = NCI Yeast Anticancer Drug Screen. Data for the rad50EPP+ strain (AID 151);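 note: 0% = growth of vehicle-treated control cultures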; settings: S. cerevisiae rad50 mutant strain, active compounds read high
In short: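 Compounds were applied to the rad50EPP+ yeast strain, which bears a defined DNA repair alteration, and growth inhibition was determined relative to vehicle-treated cultures.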

[17] = at 5.0 µM (retest, dose inferred, filed as 0.5)
[18] = at 50.0 µM (retest, dose inferred, filed as 5.0)

Measured: growth inhibition

CCCCCCC1OCC(O)C(OCCCC)O1 (stereo unspecified)
inactive: [1]; at 1.2 µM -3% | [1]; at 3.7 µM -4% | [1]; at 11.0 µM -2% | [1]; at 33.0 µM -4% | [1]; at 100.0 µM -4% | [2]; at 1.2 µM -4% | [2]; at 3.7 µM -3% | [2]; at 11.0 µM -5% | [2]; at 33.0 µM -8% | [2]; at 100.0 µM -10% | [3]; at 1.2 µM -6% | [3]; at 3.7 µM -4% | [3]; at 11.0 µM -4% | [3]; at 33.0 µM -6% | [3]; at 100.0 µM -3% | [4]; at 1.2 µM -5% | [4]; at 3.7 µM -11% | [4]; [17] -15% | [4]; at 11.0 µM -4% | [4]; at 33.0 µM -3% | [4]; [18] 3% | [4]; at 50.0 µM -0.55% | [4]; at 100.0 µM 1% | [5]; at 1.2 µM -2% | [5]; at 3.7 µM -3% | [5]; [17] -11% | [5]; at 11.0 µM -2% | [5]; at 33.0 µM -5% | [5]; [18] -35% | [5]; at 50.0 µM -13.7% | [5]; at 100.0 µM -4% | [6]; at 1.2 µM -5% | [6]; at 3.7 µM -4% | [6]; at 11.0 µM -4% | [6]; at 33.0 µM -3% | [6]; at 100.0 µM 0% | [7]; [17] -4% | [7]; [18] 16% | [7]; at 50.0 µM 11.2% | [8]; at 1.2 µM -5% | [8]; at 3.7 µM -3% | [8]; at 11.0 µM -12% | [8]; at 33.0 µM -8% | [8]; at 100.0 µM -7% | [9]; [17] -10% | [9]; [18] 60% | [9]; at 50.0 µM 0.05% | [10]; at 1.2 µM -5% | [10]; at 3.7 µM -6% | [10]; [17] -6% | [10]; at 11.0 µM -8% | [10]; at 33.0 µM -10% | [10]; [18] 15% | [10]; at 50.0 µM -8.05% | [10]; at 100.0 µM -12% | [11]; at 1.2 µM -4% | [11]; at 3.7 µM -5% | [11]; at 11.0 µM -6% | [11]; at 33.0 µM -7% | [11]; at 100.0 µM -7% | [12]; at 1.2 µM 0% | [12]; at 3.7 µM -1% | [12]; at 11.0 µM 0% | [12]; at 33.0 µM 1% | [12]; at 100.0 µM 6% | [13]; at 1.2 µM -4% | [13]; at 3.7 µM -1% | [13]; at 11.0 µM 0% | [13]; at 33.0 µM 0% | [13]; at 100.0 µM 4% | [14]; [17] 2% | [14]; [18] -4% | [14]; at 50.0 µM -15.8% | [15]; at 1.2 µM -3% | [15]; at 3.7 µM 1% | [15]; at 11.0 µM -1% | [15]; at 33.0 µM -2% | [15]; at 100.0 µM 1%

Cc1nc2sc3c(c2c(=O)o1)CCCC3
active: [10]; at 50.0 µM 72.9%
inactive: [1]; at 1.2 µM 0% | [1]; at 3.7 µM 2% | [1]; at 11.0 µM 1% | [1]; at 33.0 µM 6% | [1]; at 100.0 µM 4% | [2]; at 1.2 µM -1% | [2]; at 3.7 µM 0% | [2]; at 11.0 µM 1% | [2]; at 33.0 µM -1% | [2]; at 100.0 µM 2% | [16]; at 1.2 µM -6% | [16]; at 3.7 µM -8% | [16]; at 11.0 µM -10% | [16]; at 33.0 µM -3% | [16]; at 100.0 µM -1% | [4]; at 1.2 µM 0% | [4]; at 3.7 µM 2% | [4]; [17] 18% | [4]; at 11.0 µM -11% | [4]; at 33.0 µM 7% | [4]; [18] 10% | [4]; at 50.0 µM 4.2% | [4]; at 100.0 µM 5% | [5]; at 1.2 µM 2% | [5]; at 3.7 µM 2% | [5]; [17] 5% | [5]; at 11.0 µM 2% | [5]; at 33.0 µM 6% | [5]; [18] -4% | [5]; at 50.0 µM 25.3% | [5]; at 100.0 µM 6% | [6]; at 1.2 µM 0% | [6]; at 3.7 µM -4% | [6]; at 11.0 µM 2% | [6]; at 33.0 µM 13% | [6]; at 100.0 µM 10% | [7]; [17] -6% | [7]; [18] 14% | [7]; at 50.0 µM 26.6% | [8]; at 1.2 µM -1% | [8]; at 3.7 µM 1% | [8]; at 11.0 µM 2% | [8]; at 33.0 µM 6% | [8]; at 100.0 µM 14% | [9]; [17] 23% | [9]; [18] 3% | [9]; at 50.0 µM 4.5% | [10]; at 1.2 µM 6% | [10]; at 3.7 µM 18% | [10]; [17] 30% | [10]; at 11.0 µM 31% | [10]; at 33.0 µM 39% | [10]; [18] 51% | [10]; at 100.0 µM 28% | [11]; at 1.2 µM -1% | [11]; at 3.7 µM 1% | [11]; at 11.0 µM 1% | [11]; at 33.0 µM 3% | [11]; at 100.0 µM 4% | [13]; at 1.2 µM -2% | [13]; at 3.7 µM -4% | [13]; at 11.0 µM -2% | [13]; at 33.0 µM 1% | [13]; at 100.0 µM 2% | [14]; [17] -2% | [14]; [18] -2% | [14]; at 50.0 µM 26% | [15]; at 1.2 µM -3% | [15]; at 3.7 µM -3% | [15]; at 11.0 µM -4% | [15]; at 33.0 µM -15% | [15]; at 100.0 µM 1%
